# In PubChem BioAssay AID1347076 (National Center for Advancing Translational Sciences (NCATS), 2019):
# Out of some 400,000 compounds screened, about 13,000 (3.2%) were called active. Roughly 18% stayed inconclusive and do not appear here. This is one part of a sample in which actives are shown more often than they occur. Values without a mark were called inactive. The call rests on the fitted dose curve; in most records, active means well fitted cell-killing curve with a large enough effect; inconclusive means small, poorly fitted or top-dose-only effect, or effect the other way; inactive means flat fitted curve, though single readings scatter.
# Assay: qHTS assay for MDR1-selective chemotherapeutics: Primary screen using the drug-selected MDR subline cells KB-V1; further: nearly all actives have a fitted effect of over 60% in size
# Conditions: KB-V1 MDR cells viability, CellTiter-Glo, 72 h; series mostly up to 46.1 µM; activity change, negative = cytotoxicity: at the top concentration
# Procedure, shortened: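 In this primary screen, KB-V1 cells overexpressing P-gp are incubated with library compounds (lowest to highest concentration) for 72 h at 37 degrees C before a luminescent ATP viability read.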
# On the % scale 0 is the no-effect control and ±100 the full control effect; potency means the concentration at half of the fitted maximal effect.
SMILES,"activity change, negative = cytotoxicity [%]",Potency
OCCc1ccc(NCCc2ccco2)cc1,20.5,
O=[N+]([O-])c1ccc(C(S(=O)(=O)Cc2ccccc2)S(=O)(=O)Cc2ccccc2)cc1,-7.5,
CCOC(=O)C1(C)CCCN(C(=O)c2ccc(F)c(Cl)c2)C1 (stereo not drawn),1.02,
O=C(Nc1cccc(S(=O)(=O)N2CCCCC2)c1)c1ccc2c(c1)OCO2,,3.26 µM (active)
CC(C)(C)OC(=O)N(Cc1ccccc1)Cc1ccc(OCc2cccc(NC(=O)c3ccccc3)c2)cc1,-2.42,
O=C(c1cc(-c2ccc(Cl)cc2)on1)N1CCN(c2ccccc2)CC1,-1.64,
Clc1ccc(CN2CCCCCC2)cc1Cl,-11.5,
Cc1ccccc1S(=O)(=O)NC(=O)C1(C)CCN1C(=O)Cc1ccc(Cl)cc1Cl (stereo not drawn),4.1,
O=C(Nc1cc(Br)ccc1F)c1nc[nH]c1C(=O)NCc1ccccc1,-9.49,
COC(=O)[C@@]1(Cc2ccc(OC)cc2)[C@H]2c3cc(C(=O)N4CCCC4)n(Cc4ccc(OC(F)(F)F)cc4)c3C[C@H]2CN1C(=O)c1ccccc1,,20.6 µM (active)
COc1ccc(OC)c(CNC(=O)C2CCCN(c3nc4ccccc4o3)C2)c1 (stereo not drawn),-14.5,
C=CCn1c(SCc2csc(C)n2)nc2scc(-c3ccc(C)o3)c2c1=O,,11.6 µM (active)
O=C(NC(c1ccc(Cl)cc1)c1cnccn1)C1CCN(Cc2ccc(Cl)cc2)CC1 (stereo not drawn),-6.8,
Nc1ncnc2c1ncn2[C@@H]1O[C@H](CNC(=O)[C@H](N)Cc2cccnc2)[C@@H](O)[C@H]1O,6.11,
Cc1ccc2nc(-c3cccnc3)c(NC3CCCC3)n2c1,,2.59 µM (active)
COc1ccc(OC)c(-n2nnc3c(sc4nc(C)c(Br)c(C)c43)c2=O)c1,0.722,
CCCC/C=C/c1cccc2nncn12,5.91,
CN(C)c1cccc2ccccc12,12.3,
COC(=O)c1cc2occc2n1Cc1nc(-c2ccc(C)cc2)oc1C,-14.7,
COC(=O)c1cc(NC(=O)c2ccco2)ccc1N1CCOCC1,-2.65,
O=C(COC(=O)c1ccccc1Br)Nc1nnc(-c2ccccc2)o1,-26.5,
CCc1ccccc1OCC(=O)Nc1nnc(C2CC2)s1,-5.12,
CNc1cnc(-c2cc(OC)c(OC)c(OC)c2)cn1,6.28,
COC(=O)[C@H]1C[C@H](OC(=O)NCc2ccccc2)[C@@]2(O)CN(S(=O)(=O)c3ccc(C)cc3)CC2[C@H]1C(=O)OC (stereo partly drawn),6.07,
CC(C)c1ccc(-c2noc(C3CCCN(S(C)(=O)=O)C3)n2)cc1 (stereo not drawn),,18.4 µM (active)
COc1cccc(C(NC(C)=O)c2nc(-c3ccccc3OC)cs2)c1 (stereo not drawn),-18.7,

SMILES,"activity change, negative = cytotoxicity [%]",Potency
COc1ccc(C(C(O)C(=O)c2c[nH]c3ccccc23)N2CCN(c3ccccc3)CC2)cc1 (stereo not drawn),-8.03,
COc1ccc(-n2c(SC)nc3sc4c(c3c2=O)CCN(C(C)=O)C4)cc1,-5.53,
Cc1onc(-c2ccc(F)cc2F)c1C(=O)Nc1cccc(C(F)(F)F)c1,-23.5,
CCOc1ncccc1C(=O)OCC(=O)N1c2ccccc2CC1C (stereo not drawn),2.4,
O=C(Nc1cccc2cccnc12)c1cccc(Cl)c1,16.8,
Cc1cccc(NC(=O)Cn2c(=O)n(Cc3ccccc3)c(=O)c3c(C)c(C)sc32)c1,,5.17 µM (active)
C[C@H]1Cn2cnc(C(=O)N[C@H](C)c3ccccc3)c2C(=O)N1,-24.1,
O=C(Nn1cnc2ccccc2c1=O)c1ccccc1,-7.07,
Cc1ccnc(SCCn2c(N(C)Cc3ccccc3)nc3c2c(=O)n(C)c(=O)n3C)n1,-0.969,
O=S(=O)(N1CCOCC1)N1CCN(c2ccccc2F)CC1,-16.5,
N#Cc1ccc(C(=O)Nc2nc(-c3cccs3)c(C(=O)C(F)(F)F)s2)cc1,,13 µM (active)
CN1CCN(c2oc(-c3ccc(COc4ccc(Cl)cc4)o3)nc2C#N)CC1,8.39,
O=C(COc1ccccc1F)NNC(=O)c1ccc(N2CCCCC2)c([N+](=O)[O-])c1,,16.4 µM (active)
O=C(Nc1nnc([C@H]2C[C@H](O)[C@@H](CO)O2)s1)c1cccc(Cl)c1,16.6,
COc1ccccc1CNC(=O)c1ccc(N(C)S(=O)(=O)c2ccc(C)cc2)cc1,-19,
Cc1cccc(C(=O)C(O)(c2ccccc2)C2CCCCC2=O)c1 (stereo not drawn),-1.77,
CCc1nc2c(OCCC3CCCCC3)cccn2c1N(C)C(=O)c1ccco1,0.295,
N#Cc1ccc[n+](CC(=O)c2ccc(F)cc2)c1,0.435,
COC(=O)c1ccc(COc2ccc(/C=N/NC(=O)C(=O)Nc3ccc(OC)cc3)cc2OC)o1,-3.79,
COc1ccc(N2CCN(S(=O)(=O)c3ccc(-c4coc(C)n4)cc3)CC2)cc1,0,
Cc1ccc(C(=O)OCC(=O)N2CCCCCC2)cc1S(=O)(=O)N1CCOCC1,,14.6 µM (active)
OC(Cc1ccc2ccccc2n1)c1ccc(Cl)c(Cl)c1 (stereo not drawn),1.97,
O=C(NCc1cccc(C(F)(F)F)c1)c1ccc2sc(COCCO)nc2c1,2.2,
C=CCOc1cccc(C2C(C(=O)c3ccc(C)o3)=C(O)C(=O)N2CCN2CCOCC2)c1 (stereo not drawn),-32.9,
CCOC(=O)c1sc(NC(=O)C(CC)Sc2nccn2C)nc1C (stereo not drawn),-18.2,
CCOc1ccccc1N(CC)C(=O)Nc1cn(C)c(=O)c2ccccc12,2.28,

SMILES,"activity change, negative = cytotoxicity [%]",Potency
O=S(=O)(NCc1ccco1)c1cnc(Cl)c(Cl)c1,27.2,
COc1ccc(-n2nnnc2-c2nc3ccccc3s2)cc1,-7.27,
CCOC(=O)c1c(C)[nH]c(C(=O)OCC(=O)N2CCCC2=O)c1C,7.52,
COc1cc2c(cc1OC)C(C(=O)NCc1ccco1)C1c3ccccc3CCN1C2=O (stereo not drawn),,14.6 µM (active)
COCOCCn1cc(CN2CCS(=O)(=O)N(Cc3ccc(-c4ccccc4)cc3)C(CC(C)C)C2=O)nn1 (stereo not drawn),-17.5,
CC(C)n1ncc2c(C(=O)N3CCN(Cc4cccs4)CC3)cc(C3CC3)nc21,-27.5,
COc1cccc(-c2cnc3c(NC(C)=O)cc(-c4cc(F)ccc4OC)cn23)c1,,7.31 µM (active)
CC1(C(=O)NS(=O)(=O)c2ccccc2)CCN1C(=O)C/C=C/c1ccccc1 (stereo not drawn),1.3,
Cc1ccc(C(C(=O)NC2CCCCC2)N(C(=O)c2csnn2)C2CC2)o1 (stereo not drawn),-1.13,
CC1(C(=O)NS(=O)(=O)c2ccccc2)CCN1C(=O)C1CCCCC1 (stereo not drawn),3.98,
CC1(C)CC(=O)C2=C(C1)Nc1cc(C(=O)c3ccccc3)ccc1NC2c1ccccn1 (stereo not drawn),,20.6 µM (active)
CN1CCN(S(=O)(=O)c2cccc(C(=O)N3CCc4ccccc43)c2)CC1,-7.71,
Cc1ccc2[nH]c(=O)c(COC(=O)c3ccccn3)cc2c1,,16.4 µM (active)
COc1ccc(-c2ccc(Nc3ccc(S(=O)(=O)N4CCCC4)cc3)nn2)cc1OC,,13 µM (active)
CCOC(=O)c1c(NC(=O)CSc2nnc(CN3CCOCC3)n2C)sc2c1CCCC2,,5.8 µM (active)
Cc1cccc(CN2CCN(C3CN(Cc4ccccc4)S(=O)(=O)C3)CC2)c1 (stereo not drawn),1.24,
Fc1ccc2[nH]c3c(N4CCSCC4)ncnc3c2c1,,3.26 µM (active)
Cc1ccc(-c2csc3nnc(SCC(=O)NCc4ccco4)n23)cc1,,9.2 µM (active)
CC(Oc1ccc2ccccc2c1)C(=O)NNC(=S)NC(=O)c1ccco1 (stereo not drawn),,3.66 µM (active)
O=NN(CCCl)C(=O)NCCc1cccc[n+]1[O-],18.4,
COc1cccc(C(=O)Nc2ccc3nc4n(c(=O)c3c2)CCCCC4)c1,-4.99,
COc1ccc(NC(C)=O)cc1NC(=O)CN1CCN(c2ccc(F)cc2)CC1,0,
C=CCN1CCN(c2ccncc2S(=O)(=O)N2CCN(C)CC2)CC1,-1.22,
CC(=O)Nc1cccc(-c2cc3nc(NCc4cccnc4)n(C)c(=O)c3s2)c1,2.7,
Cc1cccc2cc(CN(Cc3cccs3)C(c3nnnn3C3CCCC3)C(C)C)c(=O)[nH]c12 (stereo not drawn),9.62,
O=C(NCCc1ccccc1)C1CCN(S(=O)(=O)c2ccc(Br)s2)CC1,,2.06 µM (active)

SMILES,"activity change, negative = cytotoxicity [%]",Potency
CN1CCN(S(=O)(=O)c2ccc(NC(=O)c3ccco3)cc2)CC1,12.3,
COc1cc(C(=O)N(Cc2ccc(N(C)C)cc2)C2CCS(=O)(=O)C2)cc(OC)c1OC (stereo not drawn),11.3,
CCCn1c(NCc2ccccc2F)nc2ccccc21,-3.96,
CCOc1cc(C2C(C(=O)OC)=C(C)NC3=C2C(=O)c2ccccc23)ccc1O (stereo not drawn),0.212,
CCCCCCC1(C)NC(c2ccc3c(c2)OCO3)=CC(c2ccccc2O)N1 (stereo not drawn),21.4,
CCOC(=O)c1c(-c2ccc(-c3ccccc3)cc2)csc1NC(=O)CCC(=O)O,23,
CC1(C)CC(=O)C=C(c2ccccc2CO)C1=O,0,
COCCNC(=O)c1cc2c(Br)ccc(Br)c2nc1N,0,
CO[C@@H]1CN(C)C(=O)c2cc(NC(=O)C3CC3)ccc2OC[C@H](C)N(C(=O)CN2CCOCC2)C[C@@H]1C,1.93,
O=S1(=O)CC(N2CCN(CCO)CC2)CN1Cc1cn(Cc2ccc(Cl)cc2)nn1 (stereo not drawn),-0.0484,
Nc1c(C(=O)NCc2ccccc2)nnn1Cc1cccc(Cl)c1,,9.2 µM (active)
CCOc1cc(N2CCOCC2)c(OCC)cc1NC(=O)c1ccc(C)s1,2.44,
CC(NC(=O)c1ccccc1F)c1cccc2ccccc12 (stereo not drawn),-13.6,
Cc1ccc(C)c(N2CCN(C(=O)C3CCC(CNS(=O)(=O)c4cccs4)CC3)CC2)c1 (stereo not drawn),-23.1,
COc1ccc([N+](=O)[O-])cc1NC(=O)CCc1ccccc1,-17.9,
COc1ccc(-c2nc(CN3CCC(C(=O)NCc4ccccc4)CC3)c(C)o2)cc1OC,31.3,
Cc1ccc(C)n1NC(=O)c1ccc([N+](=O)[O-])cc1,8.09,
Cc1ccc(-c2c(N)nc3ncccn23)cc1,3.58,
CCCCc1ccc(S(=O)(=O)NC(=O)C2(C)CCN2C(=O)c2c(C)noc2C)cc1 (stereo not drawn),-17.6,
O=C(COC(=O)/C=C/c1ccc(Cl)cc1)NC1CCS(=O)(=O)C1 (stereo not drawn),16.4,
CCc1cc2c(NC3CCCC3)ncnc2s1,2.62,
Nc1cccc(CCc2nc3ccccc3[nH]2)c1,-4.21,
Cc1ccc(C(O)P(=O)(OC(C)C)c2ccc(N(C)C)cc2)cc1 (stereo not drawn),-1.44,
CC(=O)c1nn(-c2ccc(C)cc2)cc1C(=O)c1cccc(Br)c1,3.34,
Cc1c(Cl)cnc(NC(=O)COC(=O)c2ccc(S(=O)(=O)NCc3ccco3)cc2)c1Cl,-7.05,
